# High-throughput results as filed in PubChem.
# Pf growth 48h: P. falciparum growth inhibition at 48 hours (one generation). P. falciparum luciferase growth in erythrocytes, 48 h. Potency, µM (doses to about 28.7 µM), without a hit: top-dose activity change, negative = inhibition, hits mostly inhibitors. hit rate 5.9% among 310,000
#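 First compound was added to culture medium, then infected red cells at 0.1% parasitemia and 2% hematocrit (final). After incubation at 37 C under 5% CO2, luciferase detection reagent was dispensed and light output recorded.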
# VACV mCherry inh: vaccinia inhibition (mCherry reporter); hit rate 0.63% among 310,000; Vaccinia virus mCherry reporter infection, fluorescence; Potency, µM (series often up to 36.5 µM), for the others: at the highest dose activity change, negative = inhibition, actives largely listed as inhibitors; AID 720579; calls by dose curve; tested in A549 cells; note: nearly all actives have a fitted effect of over 35% in size
# Pf growth 96h: P. falciparum growth inhibition at 96 hours; P. falciparum luciferase reporter growth, 96 h; Potency, µM (titrated, usually from 28.7 µM), for the others: at the top dose activity change, negative = inhibition, most hits filed as inhibitors; hit rate 6.9% among 320,000; AID 504834
#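 Delayed-death screen, second-generation endpoint: infected erythrocytes, 2% hematocrit, 0.05% parasitemia final; 96 hours at 37 C, 5% CO2; luciferase detection reagent; luminescence decrease equals reduced growth.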
# AMA1-RON2 inh: inhibitors of Plasmodium falciparum AMA1-RON2 interaction; Potency, µM (series often up to 58.2 µM), without a hit: top-dose activity change, negative = inhibition, hits mostly inhibitors; AlphaScreen AMA1-biotinylated RON2 peptide binding; hit rate 0.2% among 360,000;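 note: 0% = vehicle wells and -100% = peptide control; nearly all actives have a fitted effect of over 45% in size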
#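 AMA1 (3D7) with his tag at 25 nM final met compounds first, then biotinylated RON2 peptide at 25 nM; detection used donor plus acceptor beads, 10 µg/mL apiece, read by AlphaScreen after 30 min at room temperature.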
# VACV Venus inh: vaccinia inhibition (Venus reporter) | hit rate 0.46% among 330,000 | Potency, µM (top dose mostly 36.5 µM), for inactives: at the highest dose activity change, negative = inhibition, actives largely listed as inhibitors | Vaccinia virus Venus reporter expression, fluorescence; calls by dose curve; tested in A549 cells; note: nearly all actives have a fitted effect of over 30% in size
# Starred values were filed as active, the others as inactive; i = inactive; ? = inconclusive; / = not tested or not shown; [ ] = dose if it differs, or a comment. A selection: hits, their analogues and other compounds. The true share with any hit is near 8.7%. Unless noted, calls come from the whole dose curve; as a rule, active = well fitted curve in the direction sought with a large enough effect; inconclusive = small, poorly fitted or top-dose-only effect, or another doubt; inactive = no such curve, though single readings can be large; an effect the other way counts as inactive or inconclusive. Unless noted, % is set by controls: 0 for no effect and ±100 for the full control effect; potency is the fitted concentration of half-maximal effect.
SMILES,Pf growth 48h,VACV mCherry inh,Pf growth 96h,AMA1-RON2 inh,VACV Venus inh
O=C1c2cccnc2C(=O)N1C1CCCCC1,22%,/,209%,-4%,/
CCOC(=O)C1=C(C)N=c2s/c(=C\c3ccc(OCC(=O)O)cc3)c(=O)n2C1c1ccc(OC(C)C)cc1 (stereo not given),?,-26%,0.41µM*,-3%,-16%
CCOc1ccc(NC(=O)CSc2nc3c(oc4ccccc43)c(=O)n2-c2cc(C)cc(C)c2)cc1,/,-7%,/,/,1%
COc1cc(OC)c(N(C)C(=O)c2c(C)oc3ncnc(N4CCCCC4)c23)cc1Cl,/,-13%,/,/,-1%
CCCCOC(=O)Nc1ccc(S(=O)(=O)Nc2nc(C)cc(C)n2)cc1,-5%,i,?,9%,-11%
CCOc1ccc(C(=O)Nc2ccc(S(=O)(=O)Nc3nc(C)cc(C)n3)cc2)cc1OC,/,-6%,/,/,6%
COc1cc(OC)c2cc(C(=O)N/N=C/c3ccccc3O)[nH]c2c1,/,1.1µM*,4.7µM*,42%,?
CC(=O)Nc1ccc(NC(=O)c2cnn(-c3ccccc3)c2C2CCN(C(=O)OC(C)(C)C)CC2)cc1,/,4%,/,/,0%
O=C1C=CC(=O)c2c(O)c(Cl)c(Cl)c(O)c21,/,-7%,/,/,0%
COc1cc(OC)c(/C=N/NC(=O)c2ccncc2)cc1Br,0%,-5%,148%,5%,-8%
Oc1ccc(Cl)cc1Cc1ccccc1,11µM*,/,7.6µM*,4%,/
Cc1cc(C)n(-c2ccc(C(=O)N3CCN(S(=O)(=O)c4cccc(Br)c4)CC3)cc2)n1,/,/,/,-6%,/
COc1ccc(NC(=O)CSc2ncc3c(n2)-c2ccccc2N(C)S3(=O)=O)cc1Cl,/,-21%,/,/,-11%
CC1=CC(=O)O[C@@H]1[C@@]1(C)C[C@H]2OC(=O)C[C@H]3[C@@H](C)C(=O)C(O)=C1[C@@]23CO,13µM*,2%,15µM*,9%,3%
COc1ccc(-c2c(-c3ccc(OC)c(C)c3O)n[nH]c2C)cc1,-12%,-30%,12µM*,78%,-28%
COc1ccc2sc(-c3ccc(S(C)(=O)=O)cc3)c(C#CCO)c2c1,/,10µM*,/,8%,?
CCCn1c(CCC(=O)Nc2ccccc2Cc2ccccc2)nc2cc(S(=O)(=O)N3CCOCC3)ccc21,/,/,2.3µM*,8%,-15%
COc1ccc(NC(=O)C2CCCN(c3c4c(nc5ncnn35)CCC4)C2)cc1 (stereo not given),-20%,/,12µM*,7%,/
CC1(C)Nc2cccc3c(N=Nc4ccc(N=Nc5ccccc5)c5ccccc45)ccc(c23)N1,/,-12%,/,/,-16%
O=C1CCN(Cc2nnnn2CC2CCCO2)c2ccccc2N1 (stereo not given),20%,-18%,15µM*,-2%,-19%
CCn1c(=O)c2cc(C(=O)N(C)c3cc(C)ccc3OC)sc2c2ccccc21,13µM*,/,?,0%,/
O=c1[nH]cnc2scc(-c3ccc(F)cc3)c12,-3%,/,1%,-4%,/
CCCCCCN(C(=O)CCCCCN1C(=O)NC(c2ccc(-c3ccccc3)cc2)C(C(=O)OCc2ccccc2)=C1C)C(C(=O)NCCCC)c1ccccn1 (stereo not given),2.9µM*,/,2.3µM*,/,/
COc1ccc(-n2c(=O)c3sc4ccccc4c3n(CC(=O)N3CCCC3)c2=O)cc1,/,-10%,/,/,-1%
O=C(/C=C/c1ccc(F)cc1)Nc1ccc(S(=O)(=O)N2CCOCC2)cc1,10µM*,?,?,3%,-22%
SMILES,Pf growth 48h,VACV mCherry inh,Pf growth 96h,AMA1-RON2 inh,VACV Venus inh
Cc1cc(NC(=O)c2cc(-c3ccc(Cl)c(Cl)c3)on2)n(-c2ccccc2)n1,/,-11%,/,/,-18%
O=C(N/N=C/c1cn(Cc2cccc(F)c2)c2ccccc12)c1cc(O)cc(O)c1,-9%,/,?,25µM*,/
CCOc1ccc(CNC(=O)C2CCN(C(=O)N3CC(CC)Oc4ccccc43)CC2)cc1 (stereo not given),/,-1%,/,/,-15%
CCn1cc2nc(SCC(=O)Nc3ccc(F)cc3F)n(Cc3ccccc3)c(=O)c2n1,?,/,13µM*,-8%,/
Cc1ccc(S(=O)(=O)NCc2ccncc2)c(C)c1C,-17%,-15%,12µM*,4%,-17%
CC(Cc1ccccn1)NC(=O)c1ccc(OC2CCN(Cc3ccccn3)CC2)cc1 (stereo not given),38%,-9%,9.3µM*,45%,-14%
Cc1cc(C)c(NC(=O)c2ccc(CN3CCc4ccccc4C3)cc2)c(C)c1,/,/,7.4µM*,-3%,?
Cc1cccc(N(C)C(=O)C2CCN(S(=O)(=O)c3cccc4nonc34)CC2)c1,/,3%,/,/,-1%
COc1cccc(-n2c(SCc3cccc(C)c3)nc3c([nH]c4ccccc43)c2=O)c1,/,-7%,/,/,-11%
CCC1(c2ccccc2)ON(c2c(Br)cccc2Br)C1=O (stereo not given),0.41µM*,?,0.41µM*,14%,?
CCN1CCCC1CNC(=O)c1cnn(-c2ncc(C)c(-c3ccc(F)cc3)n2)c1C(C)C (stereo not given),/,-11%,/,/,-3%
COc1cccc(NC(=O)C(=O)NCC(c2ccc3c(c2)OCO3)N2CCOCC2)c1 (stereo not given),/,-23%,/,/,-7%
Cc1ccc(NC(=O)Cn2c(=O)n(Cc3nc(-c4ccccc4)no3)c(=O)c3cc4c(cc32)OCO4)cc1C,/,-5%,/,/,5%
Cc1scc(C(=O)N/N=C/c2ccc([N+](=O)[O-])o2)c1C,4.1µM*,/,1.7µM*,/,/
Cc1ccc(CCN2CC(C(=O)NCCCN(C)Cc3ccccc3)CC2=O)cc1 (stereo not given),24%,/,73%,3%,-8%
COc1ccc(CN(CCN(C)C)c2ccccn2)cc1,?,-13%,41%,0%,-6%
COc1cc(NC(=O)c2noc3c2CC(C)CC3)c(OC)cc1Cl (stereo not given),/,i,/,/,-8%
C=C(C)Cn1c(=O)c2c(nc3n2CCN3c2ccc(CC)cc2)n(C)c1=O,/,-24%,/,/,-18%
Cc1ccc(NC(=O)C(NC2CCCc3ccccc32)c2ccccc2)cc1Cl (stereo not given),?,-21%,?,-22%,-21%
O=C(NCc1ccc(Cl)cc1)c1cnc2sc(N3CCCCCC3)nn2c1=O,/,-8%,/,/,-8%
Cc1ccccc1C(=O)NCCc1nnc(SCC(=O)Nc2nc(-c3ccccc3)cs2)n1C,-4%,/,13µM*,1%,/
Cc1ccc(-c2cc(-c3ccccc3)cc(-c3ccccc3)[n+]2-c2ccccc2C(=O)O)cc1,10µM*,-3%,2.9µM*,-9%,-6%
O=C(CCl)N(c1ccccc1)C1CCCCC1,10µM*,?,13µM*,2%,?
CC(=O)N1CCN(C(=O)CCc2nnc(CCCCc3ccccc3)o2)CC1,-5%,-1%,12µM*,8%,-11%
c1ccc(Cn2cnc3ccccc32)cc1,1%,-13%,8.3µM*,1%,-17%
COc1cc(OC)c(C(=O)C=Cc2ccc(OC)c(OC)c2)c(OC)c1,/,10µM*,/,0%,?
CCOC(=O)C1CCN(c2cc(=O)n(-c3ccccc3Cl)c(=O)[nH]2)CC1,1.9µM*,i,13%,11%,-11%
Cc1cc(C(F)(F)F)n(-c2nc(C(=O)NN)cs2)n1,20%,i,7.4µM*,98%,-5%
Cc1cccc(NC(=O)C2CCN(S(=O)(=O)c3cccc4nsnc34)CC2)n1,15%,-17%,84%,4%,-15%
